# From PubChem BioAssay (NCATS)
# Records with an inconclusive call do not appear. Entries that show only a call come without a potency. Calls of active or inactive are those of the source. The call rests on the fitted dose curve; in most records, active means well fitted curve in the direction sought with a large enough effect; inconclusive means small, poorly fitted or top-dose-only effect, or another doubt; inactive means no such curve, though single readings can be large; an effect the other way counts as inactive or inconclusive.
# Assay: MultiTox-Fluor Cytotoxicity Assay - LYMP1-002 - Live Cells (AID 955);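 further: cells exposed to compound for 16 hours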
# Details: LYMP1-002 lymphoblastoid live-cell protease fluorescence viability; series mostly up to 46.1 µM
# Method in brief: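 Cells were seeded at 2500 per well and incubated 5 hr. Compounds were then added for 16 hr at 37 C, followed by MultiTox-Fluor reagent for 60 min at room temperature and fluorescence reading of viable-cell protease signal.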
row,SMILES,outcome
1,NC(=O)N/N=C/c1ccc([N+](=O)[O-])o1,inactive
2,C[C@]12C[C@H](O)[C@H]3[C@@H](CCC4=CC(=O)CC[C@@]43C)[C@@H]1CC[C@@H]2C(=O)CO,inactive
3,NC(=O)c1ncn([C@@H]2O[C@H](CO)[C@@H](O)[C@H]2O)n1,inactive
4,O=C1c2c(O)cccc2Cc2cccc(O)c21,inactive
5,NCCNCCNCCN,inactive

# Assay: MultiTox-Fluor Cytotoxicity Assay - LYMP1-002 - Dead Cells (AID 960);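 further: cells exposed to compound for 16 h at 37 °C; nearly all actives have a fitted effect of over 60% in size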
# Details: LYMP1-002 lymphoblastoid cells, dead-cell protease fluorescence; series mostly up to 46.1 µM
# Method in brief: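 Cells were plated, rested 5 hr, then treated with compound dilution series for 16 hr at 37 C. After adding substrate reagent and 60 min at room temperature, dead-cell protease fluorescence gave concentration-response curves fitted by the Hill equation.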
row,SMILES,outcome
1,NC(=O)N/N=C/c1ccc([N+](=O)[O-])o1,inactive
2,C[C@]12C[C@H](O)[C@H]3[C@@H](CCC4=CC(=O)CC[C@@]43C)[C@@H]1CC[C@@H]2C(=O)CO,inactive
3,NC(=O)c1ncn([C@@H]2O[C@H](CO)[C@@H](O)[C@H]2O)n1,inactive
4,NCCNCCNCCN,inactive

# Assay: MultiTox-Fluor Cytotoxicity Assay - LYMP1-003 - Dead Cells (AID 961);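 further: cells exposed to compound for 16 h at 37 °C; nearly all actives have a fitted effect of over 70% in size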; further: potency means the concentration at half of the fitted maximal effect
# Details: LYMP1-003 lymphoblastoid cells, dead-cell protease fluorescence; series mostly up to 92.2 µM
# Method in brief: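 Human lymphoblastoid LYMP1-003 cells (2500/well) were treated with compounds for 16 hr at 37 C in complete medium. Dead-cell protease release was read by bis-AAF-R110 fluorescence (Ex/Em 485/520). AC50 came from Hill fits, normalized to DMSO and 15 uM tetraoctylammonium bromide.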
row,SMILES,Potency
1,NC(=O)N/N=C/c1ccc([N+](=O)[O-])o1,inactive
2,C[C@]12C[C@H](O)[C@H]3[C@@H](CCC4=CC(=O)CC[C@@]43C)[C@@H]1CC[C@@H]2C(=O)CO,inactive
3,NC(=O)c1ncn([C@@H]2O[C@H](CO)[C@@H](O)[C@H]2O)n1,inactive
4,Cc1c(O)cccc1C(=O)N[C@@H](CSc1ccccc1)[C@H](O)CN1C[C@H]2CCCC[C@H]2C[C@H]1C(=O)NC(C)(C)C,50.1 µM (active)
5,O=C1c2c(O)cccc2Cc2cccc(O)c21,inactive
6,NCCNCCNCCN,inactive
